According to PubChem BioAssay AID1347426 (Functional Genomics Laboratory (NCATS/FGL), 2020):
The whole screen tested about 31,000 sequences, of which about 1,400 (4.5%) were called active. The entries come from a sample that favours actives as a whole. Values without a mark were called inactive.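 Rule for the calls: active = median seed-adjusted z-score above 1 or below -1; inactive = the rest.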

experiment: Novel Modifiers of Survival Motor Neuron (SMN) Protein: Gene Identification via Genome-wide siRNA Screen; details: HEK293T SMN2-luciferase reporter, siRNA knockdown, 72 h; actives lie on both sides;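 note: luminescence tracks full-length SMN protein made from the SMN2 reporter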
In short: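 Luciferase signal, proportional to full-length SMN made from an SMN2 cDNA reporter in stable HEK293T cells, was read 72 h after siRNA reverse transfection. Values were expressed as MAD scores after non-targeting-control normalization and log10 conversion; seed analysis flagged off-targets.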

Sequence | median seed-adjusted z-score
CCCAUUCCCUGUGCUCCAATT against CARD10 | -0.929
GGUAGUCUAUCACUUCGAATT against TRIM37 | -0.108
AGACGGUCCUCUUUCGACATT against LOC442229 | 0.183
CUGGAACAGUGUACCCAAATT against CD2AP | 0.113
CUUUGACAGUGUUCGUGAATT against SGOL2 | 0.114
GGUCUAGCCUUGAUCAGAATT against SHROOM3 | 0.779
GGACAAGAAUUUUGCCUUUTT against U2AF2 | 2.14 (active)
GAAGAGAUGUUCAACUGCATT against RAB35 | 0.317
GCUGUAAACAGUCAUCAGATT against ZNF180 | 0
CAAAGAAGCUUUUUCACUATT against CALM2 | 0.127
GGAAUACAGUGACGACAAATT against ING5 | -0.193
CAGUGGUAAGAAAGAGAAATT against NRCAM | -0.0304
CCCUAAAGUUAAUCACCCATT against NUCB2 | 0.45
GCACUGGAGAAGUAUGUGATT against ALOX12B | 0.0071
GAACAUGUCUUUAACGGAUTT against TJP2 | 0.0668
CAAUCCAGGUGAUCGCAAATT against TPMT | 0.19
GCAAGUCCCGCAAAAAGAATT against NEIL1 | -0.168
GCUGGACCGUAAAAUUGAATT against PSMC4 | -0.361
GGAUAUUAAGGACAGGAAATT against RAN | -3.09 (active)
GGUUACAAGCGGUUUGGUATT against COLEC12 | -1.04 (active)
CGACUGAACAAACCCUAUATT against ERCC3 | 0.155
GCUUGCACUUAAUCUCACATT against LAMB2 | 1.12 (active)
CAGGUGCUUCGUUUCCUGATT against ARHGAP1 | -1.14 (active)
AGCACAAGGUGGAACCGGUTT against CYGB | -0.34
CCCUGGAUGUCCUAUCUGATT against SLC2A1 | -0.349
CCUUCAGUCUUAACUCCAATT against ZKSCAN1 | 0.229
GCAUAGACACCAUCAUCAATT against GCLC | -0.21
GGACCUUUUUGUUAAGUCATT against RASD1 | 0.674
GGAUUACGUAUCAGACAUATT against CNGA1 | -1.08 (active)
GAGAUUUGAUGAGAAGAGATT against MMP3 | 0.0592
